The record followed here is PubChem BioAssay (NCATS).

Assay [1] addresses Cytochrome P450 2D6 (Homo sapiens) (UniProt P10635). In words: Cytochrome P450 family 2 subfamily D member 6 (CYP2D6) small molecule antagonists: luciferase biochemical (cell-free) qHTS assay (AID 1645840; active = well fitted curve in the direction sought with a large enough effect in the repeat runs; an effect the other way counts as inactive or inconclusive; also: nearly all actives have a fitted effect of over 55% in size; also: potency is read from the fitted curve at half-maximal effect; as to activity change, negative = inhibition: series mostly up to about 57 µM; % is scaled to controls: 0 for no effect and ±100 for the full control effect). In outline:
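P450-Glo CYP2D6 system: proluciferin substrate converted by enzyme to luciferin, read by luminescence proportional to activity. Enzyme-substrate mix with compound 10 min at room temperature, then NADPH regeneration 1 h before detection reagent.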
(In general: qHTS replaces the single test concentration by a dilution series.)

In assay [2] the target is Cytochrome P450 2C9 (Homo sapiens) (UniProt P11712). In words: Cytochrome P450 family 2 subfamily C member 9 (CYP2C9) small molecule antagonists: luciferase biochemical (cell-free) qHTS assay (AID 1645842; active = well fitted curve in the direction sought with a large enough effect in the repeat runs; an effect the other way counts as inactive or inconclusive; also: nearly all actives have a fitted effect of over 55% in size; also: potency is read from the fitted curve at half-maximal effect; as to activity change, negative = inhibition: series mostly up to about 57 µM; % is scaled to controls: 0 for no effect and ±100 for the full control effect). In outline: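 P450-Glo CYP2C9 system: proluciferin substrate with enzyme in mix containing 0.4% BSA, 10 min at room temperature, then NADPH regeneration solution added and incubated 1 h at 37C. Detection reagent stopped reaction; luminescence read after 20 min as RLU.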
Chain of Cytochrome P450 2C9 (Homo sapiens) (P11712 whole entry, looked up): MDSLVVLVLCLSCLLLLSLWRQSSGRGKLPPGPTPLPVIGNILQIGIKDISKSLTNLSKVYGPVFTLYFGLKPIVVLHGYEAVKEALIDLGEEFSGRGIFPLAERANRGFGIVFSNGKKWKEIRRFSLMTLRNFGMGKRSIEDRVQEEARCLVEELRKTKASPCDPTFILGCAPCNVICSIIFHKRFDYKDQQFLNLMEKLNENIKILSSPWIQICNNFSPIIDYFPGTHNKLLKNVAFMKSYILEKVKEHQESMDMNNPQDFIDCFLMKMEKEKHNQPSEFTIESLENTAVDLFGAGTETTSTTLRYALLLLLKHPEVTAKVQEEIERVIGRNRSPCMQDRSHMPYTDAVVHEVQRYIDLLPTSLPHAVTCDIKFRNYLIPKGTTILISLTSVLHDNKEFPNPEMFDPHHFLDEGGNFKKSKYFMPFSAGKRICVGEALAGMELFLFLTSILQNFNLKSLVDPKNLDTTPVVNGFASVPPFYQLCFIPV

Assay [3] in a line: Primary qHTS for inhibitors of nuclear receptor binding SET domain protein 2 (NSD2) in an isogenic RCH-ACV NSD2 p.E1099K mutant (9B) (AID 1645876). Also: nearly all actives have a fitted effect of over 70% in size. Also: potency is read from the fitted curve at half-maximal effect.
A short description of assay [4]: Primary qHTS for inhibitors of nuclear receptor binding SET domain protein 2 (NSD2) in an RCH-ACV wild type WT cells (2C) (AID 1645877). Also: nearly all actives have a fitted effect of over 70% in size. Also: potency is read from the fitted curve at half-maximal effect.
For assay [5], the target named is Rap guanine nucleotide exchange factor 3 (Homo sapiens) (UniProt O95398). In words: Confirmatory qHTS for antagonist of cAMP-regulated guanine nucleotide exchange factor 3 (EPAC1) (AID 1645880).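 Also: plate controls were DMSO only for no effect and full effect of the ATA control for full effect; nearly all actives have a fitted effect of over 55% in size.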 In outline:
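Released BODIPY-GDP fluoresces less than Rap1-bound BODIPY-GDP; the signal is followed at 480/540 nm at 5-min intervals over 30 min, after 5 min at room temperature. Reactions contain 100 nM EPAC1, 250 nM RAP1B-BODIPY-GDP and 50 uM GDP; results are normalized to ATA and DMSO.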

Assay [6] shares this target. The assay can be described thus: Confirmatory qHTS for agonist of cAMP-regulated guanine nucleotide exchange factor 3 (EPAC1) (AID 1645881).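 Also: EPAC1 catalysed release of BODIPY-GDP from Rap1B seen as fluorescence loss; 100% = effect of cAMP agonist control; nearly all actives have a fitted effect of over 75% in size.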
Assay [7] has as its target Rap guanine nucleotide exchange factor 4 (Homo sapiens) (UniProt Q8WZA2). The assay can be described thus: Confirmatory qHTS for agonist of cAMP-regulated guanine nucleotide exchange factor 4 (EPAC2) (AID 1645884).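 Also: nucleotide exchange releases bodipy-GDP from Rap1 and this lowers its fluorescence; % is scaled to controls: 0 for no effect and ±100 for the full control effect; nearly all actives have a fitted effect of over 65% in size.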
Assay [8] shares this target. In words: Confirmatory qHTS for antagonist of cAMP-regulated guanine nucleotide exchange factor 4 (EPAC2) (AID 1645885). Also: nearly all actives have a fitted effect of over 25% in size. Also: potency is read from the fitted curve at half-maximal effect. As to activity change, negative = inhibition: % is scaled to controls: 0 for no effect and ±100 for the full control effect.
Assay [9] concerns the target Rap guanine nucleotide exchange factor 3 (Homo sapiens) (UniProt O95398). In words: Counterscreen qHTS for antagonist of cAMP-regulated guanine nucleotide exchange factor 3 (EPAC1) (AID 1645888). Also: % of control where 0% means no effect. In outline:
(§1)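 Rap1B-BODIPY-GDP 250 nM + GDP 50 uM; cpds 7-pt, final 9.74 nM–152 uM (activator mode) or from 7.32 nM upwards (inhibitor mode); RT; FI 480/540 nm at 5 and 30 min, then ± cAMP, reread.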

Assay [10] can be described thus: Viability counterscreen for antagonist of constitutive androstane receptor (CAR) against the NCATS DSHEA and TCM libraries (AID 1794837).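 Also: compound exposure lasted 24 h before viability reading; 0% is about no effect.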 In outline:
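Fluorescence from CellTiter-Fluor reports live-cell protease activity in HepG2-CYP2B6-hCAR cells treated for 24 h with substances alongside 48 uM CITCO.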
For orientation: The purpose of a counterscreen is to sort out artefacts and off-target activity.

The target of the next assay is Papain (Carica papaya) (UniProt P00784). The assay can be described thus: Primary qHTS assay for inhibitors of the protease papain (AID 1645873).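 Also: papain turnover of Z-FR-AMC read as the AMC fluorescence gain over 10 min; series mostly up to about 50 µM; % is scaled to controls: 0 for no effect and ±100 for the full control effect.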
Chain of Papain (Carica papaya) (P00784 whole entry, looked up): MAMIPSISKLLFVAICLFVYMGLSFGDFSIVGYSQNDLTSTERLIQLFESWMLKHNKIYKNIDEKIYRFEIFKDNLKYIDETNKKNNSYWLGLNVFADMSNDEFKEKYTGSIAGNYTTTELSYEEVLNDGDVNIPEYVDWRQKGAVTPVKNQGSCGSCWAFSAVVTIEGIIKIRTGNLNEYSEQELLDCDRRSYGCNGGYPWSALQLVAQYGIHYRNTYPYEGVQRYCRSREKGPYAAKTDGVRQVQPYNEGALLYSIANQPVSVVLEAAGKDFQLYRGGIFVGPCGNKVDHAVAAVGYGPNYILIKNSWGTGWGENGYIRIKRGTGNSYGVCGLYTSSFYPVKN
Assay [11] has as its target Rap guanine nucleotide exchange factor 3 (Homo sapiens) (UniProt O95398). In words: Counterscreen qHTS for agonist of cAMP-regulated guanine nucleotide exchange factor 3 (EPAC1) (AID 1645889). Also: % of control where 0% means no effect; nearly all actives have a fitted effect of over 40% in size. In outline:
as §1

Several values for one entry are separate records, joined by “and”; a condition that tells them apart may be missing. Identical values can stand only once. Results filed as inconclusive are left out. The source holds several records for some structures; these can differ, active in one and inactive in another. Activity calls are given as the source filed them. Unless noted, calls follow the shape of the dose curve; as a rule, active = well fitted curve in the direction sought with a large enough effect; inconclusive = small, poorly fitted or top-dose-only effect, or another doubt; inactive = no such curve, though single readings can be large; an effect the other way counts as inactive or inconclusive.

Chain of Cytochrome P450 2D6 (Homo sapiens) (P10635 whole entry, looked up): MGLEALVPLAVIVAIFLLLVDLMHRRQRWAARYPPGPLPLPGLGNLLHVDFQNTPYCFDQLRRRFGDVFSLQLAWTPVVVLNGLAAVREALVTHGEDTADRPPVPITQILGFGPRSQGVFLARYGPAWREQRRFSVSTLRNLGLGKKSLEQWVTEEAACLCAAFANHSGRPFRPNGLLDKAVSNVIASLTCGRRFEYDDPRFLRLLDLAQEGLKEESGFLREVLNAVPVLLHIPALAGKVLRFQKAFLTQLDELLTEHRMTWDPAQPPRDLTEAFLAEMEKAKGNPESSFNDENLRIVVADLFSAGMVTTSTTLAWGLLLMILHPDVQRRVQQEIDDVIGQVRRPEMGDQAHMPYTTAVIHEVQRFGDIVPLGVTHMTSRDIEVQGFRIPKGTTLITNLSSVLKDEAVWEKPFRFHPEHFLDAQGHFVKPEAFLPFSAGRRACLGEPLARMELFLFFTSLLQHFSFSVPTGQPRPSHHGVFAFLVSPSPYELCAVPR
Chain of Rap guanine nucleotide exchange factor 4 (Homo sapiens) (Q8WZA2 whole entry, looked up): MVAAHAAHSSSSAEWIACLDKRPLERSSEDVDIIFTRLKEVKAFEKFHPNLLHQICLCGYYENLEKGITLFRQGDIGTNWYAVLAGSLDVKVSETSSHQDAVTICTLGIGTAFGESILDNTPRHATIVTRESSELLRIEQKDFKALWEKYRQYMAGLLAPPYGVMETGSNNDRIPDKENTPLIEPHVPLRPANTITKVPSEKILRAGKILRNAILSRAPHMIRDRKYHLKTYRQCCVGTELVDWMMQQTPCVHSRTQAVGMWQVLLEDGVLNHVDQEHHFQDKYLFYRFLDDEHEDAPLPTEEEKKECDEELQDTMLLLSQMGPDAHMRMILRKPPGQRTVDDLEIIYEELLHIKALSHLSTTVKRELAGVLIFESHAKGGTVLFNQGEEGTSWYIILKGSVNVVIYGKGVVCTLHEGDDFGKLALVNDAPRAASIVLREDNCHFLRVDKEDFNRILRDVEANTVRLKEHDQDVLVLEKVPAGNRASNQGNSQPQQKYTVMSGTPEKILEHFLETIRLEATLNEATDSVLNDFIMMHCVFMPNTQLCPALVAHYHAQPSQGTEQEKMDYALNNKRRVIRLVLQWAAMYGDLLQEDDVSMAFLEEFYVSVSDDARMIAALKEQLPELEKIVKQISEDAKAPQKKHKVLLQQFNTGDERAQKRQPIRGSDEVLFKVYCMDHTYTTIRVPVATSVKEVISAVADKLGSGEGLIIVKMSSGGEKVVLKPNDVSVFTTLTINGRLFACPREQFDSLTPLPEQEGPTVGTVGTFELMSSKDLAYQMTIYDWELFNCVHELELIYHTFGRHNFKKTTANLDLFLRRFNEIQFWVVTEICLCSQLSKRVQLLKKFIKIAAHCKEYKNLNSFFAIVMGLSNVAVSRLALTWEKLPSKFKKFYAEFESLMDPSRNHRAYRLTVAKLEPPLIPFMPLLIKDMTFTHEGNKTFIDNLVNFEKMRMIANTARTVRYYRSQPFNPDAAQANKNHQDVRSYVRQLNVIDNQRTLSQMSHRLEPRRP
Chain of Rap guanine nucleotide exchange factor 3 (Homo sapiens) (O95398 whole entry, looked up): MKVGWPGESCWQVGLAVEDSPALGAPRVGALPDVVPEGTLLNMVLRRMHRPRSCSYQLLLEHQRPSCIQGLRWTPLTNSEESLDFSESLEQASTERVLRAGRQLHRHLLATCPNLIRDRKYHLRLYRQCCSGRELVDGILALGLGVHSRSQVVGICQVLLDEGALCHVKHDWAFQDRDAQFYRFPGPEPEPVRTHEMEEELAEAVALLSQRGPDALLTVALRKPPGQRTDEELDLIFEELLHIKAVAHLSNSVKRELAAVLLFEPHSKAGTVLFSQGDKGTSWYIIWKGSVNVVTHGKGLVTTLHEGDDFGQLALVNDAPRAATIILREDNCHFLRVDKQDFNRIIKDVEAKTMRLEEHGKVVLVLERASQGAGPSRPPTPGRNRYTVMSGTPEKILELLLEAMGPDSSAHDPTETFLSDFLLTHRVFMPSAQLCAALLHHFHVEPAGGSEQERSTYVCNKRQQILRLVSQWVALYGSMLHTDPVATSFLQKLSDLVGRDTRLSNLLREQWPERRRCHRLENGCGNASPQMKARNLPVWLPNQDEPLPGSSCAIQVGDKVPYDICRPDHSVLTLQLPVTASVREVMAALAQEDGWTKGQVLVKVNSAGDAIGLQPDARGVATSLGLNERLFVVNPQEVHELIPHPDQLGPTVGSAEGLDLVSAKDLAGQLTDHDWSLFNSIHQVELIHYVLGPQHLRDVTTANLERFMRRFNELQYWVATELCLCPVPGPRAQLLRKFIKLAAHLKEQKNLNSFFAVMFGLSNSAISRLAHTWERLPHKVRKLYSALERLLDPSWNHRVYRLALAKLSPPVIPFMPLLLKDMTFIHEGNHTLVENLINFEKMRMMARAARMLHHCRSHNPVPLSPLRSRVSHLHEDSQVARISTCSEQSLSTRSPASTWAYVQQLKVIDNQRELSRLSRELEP

`CC1=C(C(=O)OC(C)C)C(c2cccc([N+](=O)[O-])c2)C(C(=O)OC2CN(C(c3ccccc3)c3ccccc3)C2)=C(N)N1` (stereo not drawn): the Potency was 9.77 µM (active) in assay [1] and 1.95 µM (active) in assay [2]. The Potency entry in [3], in [4], in assay [5], in assay [7] and in assay [8] was “inactive” in each case. Also, the call in assay [6] was inactive.
Regarding `CCOc1ccc(Cc2nccc3cc(OCC)c(OCC)cc23)cc1OCC`, the Potency in assay [1] is 13.8 µM (active); in assay [2], 1.74 µM (active); in assay [3] it was 2.37 µM (active); in [4] it was 2.37 µM (active).
With `CCCCCCCCCCCCCCCC[N+](C)(C)CC`, the Potency in assay [1] was 0.174 µM (active); in assay [3], 0.335 µM (active); in assay [4], 0.299 µM (active).
As to `C/C=C(/C(=C/C)c1ccc(O)cc1)c1ccc(O)cc1`, the Potency was 24.5 µM (active) in assay [1]; 17.4 µM (active) in assay [2]; 14.8 µM (active) in [3]; 10.5 µM (active) in assay [4]; 22.1 µM (active) in assay [8]. Also, the Potency result in assay [5] and in assay [7] was “inactive” each time. Moreover, in [6], the molecule was classed as inactive. The activity change, negative = inhibition was -2.47% [at 12.7 µM] (inactive) in assay [8] and -9.27% [at 30.8 µM] (inactive) in assay [9].
On to `C=CCc1ccc(O)c(OC)c1`, for which the Potency entry in assay [1], in assay [3] and in [4] was “inactive” in each case. The molecule was classed as inactive in [10].
In the case of `C[N+]1(CCCCC[N+]2(C)CCCC2)CCCC1`, the Potency entry (in assay [1]; with Papain (Carica papaya)) was “inactive” each time.
Turning to `CC(=O)OCC(=O)[C@@]12N=C(C)O[C@@H]1C[C@H]1[C@@H]3CCC4=CC(=O)C=C[C@]4(C)[C@H]3[C@@H](O)C[C@@]12C`, the Potency result in assay [1] and in assay [2] was “inactive” each time. Besides, the Potency in assay [4] was 150 nM (active) and 417 nM (active).
For the molecule `C=C1C(=C/C=C2\CCC[C@]3(C)[C@@H]([C@H](C)/C=C/[C@@H](O)C4CC4)CC[C@@H]23)C[C@@H](O)C[C@@H]1O`, the Potency in [1] is 24.5 µM (active); in assay [3], 15 µM (active); in assay [4], 16.8 µM (active).
Take `O=C(CCCN1CCC(O)(c2ccc(Br)cc2)CC1)c1ccc(F)cc1`: the values for the Potency in [1] and in assay [4] were 2.75 µM (active) and 18.8 µM (active), respectively. In addition, the Potency entry in assay [2] is “inactive”.
As for `COCc1c(C(C)C)nc(C(C)C)c(/C=C/[C@@H](O)C[C@@H](O)CC(=O)O)c1-c1ccc(F)cc1`, the Potency result in [1] is “inactive”. Moreover, the Potency in [3] was 0.335 µM (active); in [4], 0.211 µM (active).
In the case of `CN1CCN(CCCN2c3ccccc3Sc3ccc(S(=O)(=O)N(C)C)cc32)CC1`, the results for the Potency in [1] and in [4] were 11 µM (active) and 21.1 µM (active), respectively.
Regarding `C1CCc2nnnn2CC1`, in the assay with Papain (Carica papaya), the Potency result is “inactive”.
Take `CCC(NC(C)C)C(O)c1ccc(O)c(O)c1` (stereo not drawn): the Potency in assay [2] is 15.1 µM (active). For the same molecule, the Potency entry with Papain (Carica papaya) was “inactive”.
Take `CCCCCC=CCC=CCCCCCCCC(=O)OCC`: the Potency was 9.77 µM (active) in [2], 23.7 µM (active) in assay [3] and 18.8 µM (active) in assay [4].
Regarding `COc1cc(C=C2CCC/C(=C\c3ccc(O)c(OC)c3)C2=O)ccc1O`, the results for the Potency in assay [3] and in assay [4] were 0.237 µM (active) and 0.188 µM (active), respectively.
For `Cc1ccc(Nc2c(F)cccc2Cl)c(CC(=O)O)c1`, the Potency result in [4] is “inactive”.
As to `CC(C)COC(=O)OCN1C(=O)CN(CCN2CC(=O)N(COC(=O)OCC(C)C)C(=O)C2)CC1=O`, in the assay with Papain (Carica papaya), the Potency result is “inactive”.
As to `O=C(O)c1cc2cc(Cc3cccnc3)ccc2o1`, the Potency entry with Papain (Carica papaya) was “inactive”.
As for `COc1cc(N)c(Cl)cc1C(=O)NC1CCN(CCCOc2ccc(F)cc2)CC1OC` (stereo not drawn), in assay [2], the Potency entry is “inactive”. Moreover, the values for the Potency in [3] and in assay [4] were 15 µM (active) and 21.1 µM (active), respectively.
Take `Nc1cc(Cl)c(NC2=NCCN2)c(Cl)c1`: the Potency entry in the assay with Papain (Carica papaya) was “inactive”.
In the case of `COc1ccc(/C=C/C(=O)c2ccc(OC)cc2OC)cc1`, the Potency in [2] was 4.36 µM (active); in assay [3], 11.9 µM (active); in assay [4] it was 10.6 µM (active); in assay [8] it was 15.6 µM (active) and inactive. Moreover, the molecule was called inactive in assay [6] and in [9]. Moreover, the Potency entry in assay [7] and in assay [11] was “inactive” in each case.
